Results: PubChem BioAssay (NCATS)
Values joined by “and” are separate entries in the source; they are usually repeats but may differ in a detail not shown here. Equal entries are not always repeated. Results filed as inconclusive are left out. Where a call stands in place of a potency, no number is given. Where a structure was tested more than once in an assay, its records may differ in their call. Active and inactive are the calls of the source. Unless noted, the call rests on the fitted dose curve; in most records, active means well fitted curve in the direction sought with a large enough effect; inconclusive means small, poorly fitted or top-dose-only effect, or another doubt; inactive means no such curve, though single readings can be large; an effect the other way counts as inactive or inconclusive.

How the values were obtained:
[1] = target: Glutathione peroxidase 1 (Homo sapiens) (UniProt P07203); assay: Primary qHTS Assay for Inhibitors of Recombinant Selenoprotein Glutathione Peroxidase 1 (GPX1) (AID 1845191); further: nearly all actives have a fitted effect of over 65% in size; further: potency means the concentration at half of the fitted maximal effect
Glutathione peroxidase 1 (Homo sapiens), sequence (P07203 whole entry, looked up): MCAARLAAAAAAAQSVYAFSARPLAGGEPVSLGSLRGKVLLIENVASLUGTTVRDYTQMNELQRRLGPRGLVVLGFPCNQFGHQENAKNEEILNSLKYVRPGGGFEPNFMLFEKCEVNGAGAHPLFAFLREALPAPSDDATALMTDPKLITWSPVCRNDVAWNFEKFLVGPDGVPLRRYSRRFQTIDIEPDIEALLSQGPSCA
In short: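 GR-coupled assay: compounds preincubated 30 min at room temperature with GPX1, then reaction started with CHP; final 10 nM GPX1, 1 mM GSH, 0.5 mM CHP, 0.5 mM NADPH, 100 nM GR, 0.01% BSA, pH 7.5 Tris buffer. NADPH fluorescence (340/450 nm) read at 0 and 15 min.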

[2] = target: Phospholipid hydroperoxide glutathione peroxidase GPX4 (Homo sapiens) (UniProt P36969); assay: Primary qHTS Assay for Inhibitors of Recombinant Selenoprotein Glutathione Peroxidase 4 (GPX4) (AID 1845192); further: nearly all actives have a fitted effect of over 65% in size; further: potency means the concentration at half of the fitted maximal effect
Phospholipid hydroperoxide glutathione peroxidase GPX4 (Homo sapiens), sequence (P36969 whole entry, looked up): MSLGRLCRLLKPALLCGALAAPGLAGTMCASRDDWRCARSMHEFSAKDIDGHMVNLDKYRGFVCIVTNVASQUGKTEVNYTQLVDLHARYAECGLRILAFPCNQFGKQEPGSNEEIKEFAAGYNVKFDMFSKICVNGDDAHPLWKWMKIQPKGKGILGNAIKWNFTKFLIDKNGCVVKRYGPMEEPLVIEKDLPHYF
In short: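 GR-coupled assay: recombinant GPX4 preincubated 30 min with compound at room temperature; final 200 nM GPX4, 1 mM GSH, 0.5 mM cumene hydroperoxide, 0.5 mM NADPH, 100 nM GR, 0.01% BSA, pH 7.5 Tris. NADPH fluorescence (340/450 nm) read at 0 and 15 min.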

[3] = qHTS drug screen for cell cycle checkpoint inhibitors in PARPi-resistant BRCA-mutant ovarian cancer cell lines. (AID 1963452; calls by dose curve; further: potency means the concentration at half of the fitted maximal effect); details: PEO1/OlaR viability, CellTiter-Glo luminescence, 96 h; for Z-AUC: stronger effect = lower value
In short: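 PEO1, PEO4 and PEO1/OlaR ovarian cancer cells, 600 per well, exposed 96 h at 37C to a dilution series. Viability read by CellTiter-Glo luminescence, normalized to DMSO and empty wells; activity summarized as Z-AUC.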

[4] = target: Luciferin 4-monooxygenase (Photinus pyralis) (UniProt P08659); assay: Primary firefly luciferase (FLuc) qHTS assay for identification of artifact compounds. (AID 1845220); details: outcome: dose series up to 54.1 µM; further: nearly all actives have a fitted effect of over 60% in size
In short: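 Titrated compounds were incubated 15 min at RT, protected from light, with luciferin and ATP at 10 uM; reaction started with 10 nM FLuc, luminescence imaged at 5 min, and concentration-response fitted by Hill equation.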

[5] = Primary fluorescence-based thiol-reactive (MSTI) qHTS assay for identification of artifact compounds. (AID 1845221); further: nearly all actives have a fitted effect of over 65% in size; further: potency means the concentration at half of the fitted maximal effect
In short: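 First, 4 uM MSTI in 2% DMSO/PBS pH 7.4 was dispensed; next, compounds were added; then plates sat 1 h at room temperature without light. Finally, emission at 598 nm was recorded.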

[6] = test system: Nanoluciferase (engineered Oplophorus gracilirostris luciferase); assay: Primary Nanoluciferase (NLuc) qHTS assay for identification of artifact compounds. (AID 1845222); further: potency means the concentration at half of the fitted maximal effect
In short: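 qHTS format, against NLuc in S16 cell-conditioned medium. Nano-Glo substrate 1:100 was added after 15 min at room temperature. Luminescence was taken after a further 5 min.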

[7] = Primary redox qHTS assay for identification of artifact compounds. (AID 1845223)
In short: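 Amplex Red (25 uM) and HRP (250 mU/mL) in HBSS, with compounds for 15 min, then 250 uM DTT for 30 min, room temperature, dark. Fluorescence 525/598 nm read; normalized to DMSO and 10 uM DA3003; Hill fit.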

[8] = target: Cytochrome P450 3A4 (Homo sapiens) (UniProt P08684); assay: qHTS for inhibitors of CYP3A4 against the NCATS DSHEA and TCM libraries (AID 1919971);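 further: inhibition lowers luminescence from luciferin made by CYP3A4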
Cytochrome P450 3A4 (Homo sapiens), sequence (P08684 whole entry, looked up): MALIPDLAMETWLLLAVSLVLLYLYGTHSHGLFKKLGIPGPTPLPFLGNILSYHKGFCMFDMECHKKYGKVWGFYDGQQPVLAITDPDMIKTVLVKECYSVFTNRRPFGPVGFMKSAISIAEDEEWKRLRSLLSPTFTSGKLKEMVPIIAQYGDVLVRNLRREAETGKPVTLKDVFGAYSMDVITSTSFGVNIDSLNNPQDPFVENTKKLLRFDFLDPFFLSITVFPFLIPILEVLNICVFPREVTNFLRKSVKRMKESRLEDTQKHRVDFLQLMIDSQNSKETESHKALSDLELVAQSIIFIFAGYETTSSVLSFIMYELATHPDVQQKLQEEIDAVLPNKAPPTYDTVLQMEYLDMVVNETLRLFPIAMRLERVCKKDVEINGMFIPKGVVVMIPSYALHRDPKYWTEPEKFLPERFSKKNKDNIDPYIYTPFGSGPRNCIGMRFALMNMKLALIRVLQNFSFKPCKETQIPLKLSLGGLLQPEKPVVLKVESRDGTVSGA
In short: (§1)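 Light output from converted D-luciferin reports remaining CYP activity. Compounds preincubate with enzyme and substrate for 15 min; NADPH regeneration (1x final) runs the reaction for 30-45 min.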

[9] = target: Cytochrome P450 2D6 (Homo sapiens) (UniProt P10635); assay: qHTS for inhibitors of CYP2D6 against the NCATS DSHEA and TCM libraries (AID 1919972)
Cytochrome P450 2D6 (Homo sapiens), sequence (P10635 whole entry, looked up): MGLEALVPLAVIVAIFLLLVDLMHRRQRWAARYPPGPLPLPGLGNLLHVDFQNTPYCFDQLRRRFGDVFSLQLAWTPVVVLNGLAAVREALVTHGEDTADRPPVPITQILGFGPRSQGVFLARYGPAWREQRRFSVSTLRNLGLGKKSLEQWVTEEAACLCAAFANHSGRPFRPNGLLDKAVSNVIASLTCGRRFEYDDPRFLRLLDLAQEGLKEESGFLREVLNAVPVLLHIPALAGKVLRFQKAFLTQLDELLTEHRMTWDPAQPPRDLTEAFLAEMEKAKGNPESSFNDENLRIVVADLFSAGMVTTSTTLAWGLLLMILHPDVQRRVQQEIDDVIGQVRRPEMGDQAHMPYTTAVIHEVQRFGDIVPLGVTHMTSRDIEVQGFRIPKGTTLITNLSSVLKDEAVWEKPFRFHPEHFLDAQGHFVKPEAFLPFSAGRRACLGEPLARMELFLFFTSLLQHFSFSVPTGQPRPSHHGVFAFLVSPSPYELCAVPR
In short: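 Steps: enzyme plus luciferin substrate dispensed; test substances pinned; 15 min RT; 1x NADPH regenerating solution added, 30–45 min RT protected from light; detection reagent, 30 min RT; luminescence measured. Minus-enzyme wells as background.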

[10] = target: Cytochrome P450 2C9 (Homo sapiens) (UniProt P11712); assay: qHTS for inhibitors of CYP2C9 against the NCATS DSHEA and TCM libraries (AID 1919973);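 further: luminogenic pro-luciferin CYP2C9 substrate turned into luciferin with NADPH regeneration; series mostly up to about 34 µM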
Cytochrome P450 2C9 (Homo sapiens), sequence (P11712 whole entry, looked up): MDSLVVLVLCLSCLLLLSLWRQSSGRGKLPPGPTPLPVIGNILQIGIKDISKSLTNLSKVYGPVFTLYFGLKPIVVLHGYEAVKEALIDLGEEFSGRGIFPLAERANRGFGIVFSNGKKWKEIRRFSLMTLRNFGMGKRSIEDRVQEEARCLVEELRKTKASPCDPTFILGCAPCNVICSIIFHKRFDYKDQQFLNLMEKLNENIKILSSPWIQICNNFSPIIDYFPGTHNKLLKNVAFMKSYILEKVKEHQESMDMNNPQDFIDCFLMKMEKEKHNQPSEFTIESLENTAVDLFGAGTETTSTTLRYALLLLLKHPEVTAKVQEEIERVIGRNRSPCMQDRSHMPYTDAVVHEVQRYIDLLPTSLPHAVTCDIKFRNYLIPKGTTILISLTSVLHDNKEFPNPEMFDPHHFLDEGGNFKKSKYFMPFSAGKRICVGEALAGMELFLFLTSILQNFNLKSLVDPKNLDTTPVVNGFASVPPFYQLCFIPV
In short: as §1

[11] = target: Cytochrome P450 2C19 (Homo sapiens) (UniProt P33261); assay: qHTS for inhibitors of CYP2C19 against the NCATS DSHEA and TCM libraries (AID 1919974);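 further: luminescence from luciferin released by CYP2C19 oxidation of a pro-luciferin substrate; potency means the concentration at half of the fitted maximal effect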
Cytochrome P450 2C19 (Homo sapiens), sequence (P33261 whole entry, looked up): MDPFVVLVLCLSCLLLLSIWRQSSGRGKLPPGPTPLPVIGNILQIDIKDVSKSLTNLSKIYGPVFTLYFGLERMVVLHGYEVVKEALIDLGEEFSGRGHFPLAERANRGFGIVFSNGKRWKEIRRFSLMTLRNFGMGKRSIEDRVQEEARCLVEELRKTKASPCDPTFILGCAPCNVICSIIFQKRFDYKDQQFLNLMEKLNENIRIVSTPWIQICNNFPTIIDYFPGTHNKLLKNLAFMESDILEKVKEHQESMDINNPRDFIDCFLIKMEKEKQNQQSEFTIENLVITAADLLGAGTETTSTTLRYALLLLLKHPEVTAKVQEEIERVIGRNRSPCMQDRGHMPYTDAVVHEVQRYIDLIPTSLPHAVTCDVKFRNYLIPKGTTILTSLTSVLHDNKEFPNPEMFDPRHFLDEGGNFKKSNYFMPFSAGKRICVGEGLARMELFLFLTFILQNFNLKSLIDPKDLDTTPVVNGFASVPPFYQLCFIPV
In short: as §1

[12] = KB-3-1 P-gp reporter qHTS against the NCATS DSHEA and TCM libraries (AID 1919975)
In short: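 KB-3-1 parental line, 1536-well qHTS: cells seeded, ~4 h attachment, pintool compound addition, ~72 h at 37C, then CellTiter-Glo, 30 min RT, luminescence. Concentration-response format.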

[13] = qHTS Counterscreen for compound interference against the NCATS DSHEA and TCM libraries (AID 1919978); details: firefly luciferase detection reagent interference, luminescence;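 further: compounds preincubated with 1 µM D-luciferin or buffer before detection reagent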
In short: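 Compounds, titrated from 19.5 nM to 39.8 uM final, were pinned onto 1 uM D-luciferin or plain 100 mM potassium phosphate. After 15 min at room temperature, luciferin detection reagent was added for 30 min before the luminescence read.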

[14] = Dual reporter qHTS for agonist of Pregnane X Receptor (hPXR) against the NCATS DSHEA and TCM libraries: Fluorescence readout (AID 1920058)
In short: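 Measures viability of the PXR reporter HepG2 line by protease-substrate fluorescence (405/540 nm), taken 1 h after CellTiter-Fluor addition. Substances are tested as concentration series over a ~24 h exposure, with rifampicin as agonist control.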

[15] = target: Nuclear receptor subfamily 1 group I member 2 (Homo sapiens) (UniProt O75469); assay: Dual reporter qHTS for agonist of Pregnane X Receptor (hPXR) against the NCATS DSHEA and TCM libraries: Luminescence readout (AID 1920059)
Nuclear receptor subfamily 1 group I member 2 (Homo sapiens), sequence (O75469 whole entry, looked up): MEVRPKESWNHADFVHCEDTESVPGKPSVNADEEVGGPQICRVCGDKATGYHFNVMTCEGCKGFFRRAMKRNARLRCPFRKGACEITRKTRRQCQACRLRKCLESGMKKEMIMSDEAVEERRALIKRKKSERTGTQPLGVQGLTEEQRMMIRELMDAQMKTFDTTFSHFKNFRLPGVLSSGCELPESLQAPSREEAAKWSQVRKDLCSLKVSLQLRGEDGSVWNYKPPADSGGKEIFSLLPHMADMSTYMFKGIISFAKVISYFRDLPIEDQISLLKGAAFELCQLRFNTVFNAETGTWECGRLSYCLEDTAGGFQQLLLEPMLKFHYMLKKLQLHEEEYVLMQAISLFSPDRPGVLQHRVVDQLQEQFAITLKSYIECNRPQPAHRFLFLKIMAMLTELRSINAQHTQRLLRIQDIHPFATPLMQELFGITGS
In short: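 hPXR-Luc HepG2 cells, 2000/well in 5% charcoal-stripped FBS medium, attached 5 h, then exposed 24 h at 37C to compounds. Viability by CellTiter-Fluor, then luciferase luminescence with ONE-Glo.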

[16] = Dual reporter qHTS for antagonist of Pregnane X Receptor (hPXR) against the NCATS DSHEA and TCM libraries: Fluorescence Readout (AID 1920061)
In short: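 Rifampicin-stimulated (2 uM final) hPXR-luciferase HepG2 cells were treated for 24 h with DSNP/TCM substances. Viability came from CellTiter-Fluor fluorescence, reporter activity from ONE-Glo luminescence.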

[17] = measured here: PEO1 parental Z-AUC

C[C@]12CCC(=O)C=C1[C@@H]1C[C@@H]1[C@H]1[C@@H]3[C@@H]4C[C@@H]4[C@@]4(CCC(=O)O4)[C@@]3(C)CC[C@@H]12
Potency [1]: inactive
Potency [2]: inactive
Z-AUC [3]: 1.29 (inactive)
Z-AUC [3, 17]: 0.636
Z-AUC ([3]; measured here: PEO4 Z-AUC): 1.11

COc1cccc2c1C(=O)c1c(O)c3c(c(O)c1C2=O)C[C@@](O)(C(C)=O)C[C@@H]3O[C@H]1C[C@H](N)[C@H](O)[C@H](C)O1
Potency [1]: inactive
Potency [2]: inactive
Potency [3]: 0.174 µM (active)
Z-AUC [3, 17]: -2.1
Z-AUC ([3]; measured here: PEO4 Z-AUC): -2.06

COc1cc(NS(C)(=O)=O)ccc1Nc1c2ccccc2nc2ccccc12
Potency [1]: inactive and 25.5 µM (active)
Potency [2]: inactive and 22.4 µM (active)
Z-AUC [3]: -0.779 (inactive)
Z-AUC [3, 17]: -1.77
Z-AUC ([3]; measured here: PEO4 Z-AUC): -0.818

COC(=O)[C@@H]1CC2=CC(=O)CC[C@]2(C)[C@@]23O[C@@H]2C[C@@]2(C)[C@@H](CC[C@@]24CCC(=O)O4)[C@H]13
Potency [1]: inactive
Potency [2]: inactive
Z-AUC [3]: -0.162 (inactive)
Z-AUC [3, 17]: -0.149
Z-AUC ([3]; measured here: PEO4 Z-AUC): 0.317

CC(=O)OCC(=O)[C@@]12OC(C)(C)O[C@@H]1C[C@H]1[C@@H]3C[C@H](F)C4=CC(=O)C=C[C@]4(C)[C@@]3(F)[C@@H](O)C[C@@]12C
Potency [1]: inactive
Z-AUC [3]: -0.667 (inactive)
Z-AUC [3, 17]: 0.136
Z-AUC ([3]; measured here: PEO4 Z-AUC): -0.783

Cc1ncc(CSSCc2cnc(C)c(O)c2CO)c(CO)c1O
Potency [2]: inactive

Cc1ccccc1C(=O)Nc1ccc(C(=O)N2CCCC(N(C)C)c3ccccc32)cc1 (stereo not drawn)
Potency [1]: inactive
Potency [2]: inactive
outcome [4]: inactive
Potency [5]: inactive
Potency [6]: inactive
outcome [7]: inactive

CC(=O)OCC(=O)[C@@]12N=C(C)O[C@@H]1C[C@H]1[C@@H]3CCC4=CC(=O)C=C[C@]4(C)[C@H]3[C@@H](O)C[C@@]12C
Potency [1]: inactive
Potency [2]: inactive
Z-AUC [3]: 0.653 (inactive)
Z-AUC [3, 17]: 1.08
Z-AUC ([3]; measured here: PEO4 Z-AUC): 0.153

CC(C)n1nc(-c2cc3cc(O)ccc3[nH]2)c2c(N)ncnc21
Potency [1]: inactive
outcome [4]: inactive
Potency [5]: 10.6 µM (active)
Potency [6]: inactive
Z-AUC [3]: -1.59 (inactive)
Z-AUC [3, 17]: -1.29
Z-AUC ([3]; measured here: PEO4 Z-AUC): -1.52

Nc1nc2ncc(CNc3ccc(C(=O)N[C@@H](CCC(=O)O)C(=O)O)cc3)nc2c(=O)[nH]1
outcome [8]: inactive
outcome [9]: inactive
outcome [10]: inactive
Potency [11]: 3.55 µM (active)
outcome [12]: inactive
max response [13]: -4.69% (inactive)
outcome [14]: inactive
outcome [15]: inactive
outcome [16]: inactive

CC(=O)OCC(=O)[C@@]1(O)CC[C@H]2[C@@H]3CCC4=CC(=O)C=C[C@]4(C)[C@H]3[C@@H](O)C[C@@]21C
Potency [1]: inactive
outcome [4]: inactive
Potency [5]: inactive
Potency [6]: inactive
outcome [7]: inactive
Z-AUC [3]: -0.27 (inactive)
Z-AUC [3, 17]: 1.1
Z-AUC ([3]; measured here: PEO4 Z-AUC): 0.219

CN(C)CC/C=C1/c2ccccc2COc2ccc(CC(=O)O)cc21
Potency [1]: inactive
Z-AUC [3]: -0.218 (inactive)
Z-AUC [3, 17]: 0.35
Z-AUC ([3]; measured here: PEO4 Z-AUC): -0.471

CC(=O)N(O)CCCCCNC(=O)CCC(=O)N(O)CCCCCNC(=O)CCC(=O)N(O)CCCCCN
Potency [1]: inactive
Potency [2]: inactive
Z-AUC [3]: -0.069 (inactive)
Z-AUC [3, 17]: -0.402
Z-AUC ([3]; measured here: PEO4 Z-AUC): -0.683

Cc1cc2c(cc1CC(=O)c1sccc1S(=O)(=O)Nc1onc(C)c1Cl)OCO2
Potency [1]: 18 µM (active) and inactive
Potency [2]: inactive
outcome [4]: inactive
Potency [6]: 16.9 µM (active)
outcome [7]: inactive
Z-AUC [3]: 0.64 (inactive)
Z-AUC [3, 17]: 0.98
Z-AUC ([3]; measured here: PEO4 Z-AUC): 0.661

CC(C)(C)NC(=O)[C@@H]1CN(Cc2cccnc2)CCN1C[C@@H](O)C[C@@H](Cc1ccccc1)C(=O)N[C@H]1c2ccccc2C[C@H]1O
Potency [1]: inactive
Potency [2]: inactive
outcome [4]: inactive
Potency [5]: inactive
Potency [6]: inactive
outcome [7]: inactive
